Hits are enriched below; roughly 6.6% of the tested compounds scored in any of these assays.
CSC inhib: blocks cancer stem cells; inhibition, % at 7.5 µM; actives 1.1% (n = 300,000); AID 2717; cancer stem cell-like cells viability, luminescence; in the data active means inhibition above about 75%; inconclusive means no clear call, values can overlap the other calls; tested in HMLE shEcad cells
GRIN3A LBD mod: modulators (binders) of human NR3A ligand-binding domain; NR3A LBD differential scanning fluorimetry, Tm shift; 0% = protein alone, 100% = glycine-bound protein; actives 2.5% (n = 340,000); Tm shift relative to glycine control, % at 25 µM;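 active means melting temperature shift of at least 10% of the positive control shift, at one fixed dose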
MPTP inh: blocks calcium-induced mitochondrial swelling | isolated mouse mitochondria, Ca2+ swelling absorbance, 30 min | inhibition, % at 10 µM | actives 1.4% (n = 360,000) | AID 602449;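 active means inhibition of 50% or more, scaled per plate between neutral and stimulator controls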;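 further: 0% = DMSO wells given calcium and 100% = 1 mM EGTA wells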
Beta apoptosis: blocks beta cell apoptosis; INS-1E cytokine-induced death, ATP luminescence, 48 h; percent of positive-control rescue, neutral wells zero; protection from apoptosis, % (test concentration not listed); actives 0.8% (n = 300,000); AID 435005;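 active means Every replicate reaches about 75%, or at least half do and their mean reaches it too, limit read from the data; inconclusive means At least half of replicates reach the limit but their mean does not; inactive means Under half of replicates reach the limit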;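 further: 0% = cytokine-treated negative control wells and 100% = positive control rescue; higher means more ATP so stronger rescue from cytokine killing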
Gli-Sufu block: blocks Gli-Sufu signaling in a luciferase reporter. actives 0.74% (n = 340,000). inhibition, % at 5 µM. Sufu-KO-LIGHT fibroblasts, Gli luciferase reporter luminescence;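 active means inhibition above about 55%, limit read from the data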;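 further: 0% = DMSO-treated cells and 100% = wells with medium but no cells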
Mdm2 MdmX PPI: inhibitors of human Mdm2/MdmX interaction. inhibition, % at 8 µM. O15151+Q00987. AID 485346. actives 3% (n = 330,000). SaOS-2 split-luciferase Mdm2/MdmX complementation, luminescence;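 active means inhibition of at least 50% at 8 µM in the primary screen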
Target sequence (O15151 whole entry, looked up): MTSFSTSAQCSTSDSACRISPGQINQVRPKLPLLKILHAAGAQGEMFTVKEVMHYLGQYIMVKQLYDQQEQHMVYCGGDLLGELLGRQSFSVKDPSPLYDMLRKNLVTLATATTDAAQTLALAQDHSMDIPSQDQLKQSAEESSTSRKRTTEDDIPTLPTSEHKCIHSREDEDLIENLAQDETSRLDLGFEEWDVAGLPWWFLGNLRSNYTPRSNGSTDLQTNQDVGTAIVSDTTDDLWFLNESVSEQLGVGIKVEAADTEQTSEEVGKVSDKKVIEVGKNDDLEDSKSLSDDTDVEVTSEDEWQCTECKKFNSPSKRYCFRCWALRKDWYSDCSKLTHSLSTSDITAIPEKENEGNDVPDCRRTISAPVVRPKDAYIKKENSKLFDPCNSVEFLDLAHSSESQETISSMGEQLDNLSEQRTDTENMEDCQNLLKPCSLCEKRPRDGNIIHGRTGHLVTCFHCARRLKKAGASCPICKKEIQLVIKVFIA
Target sequence (Q00987 whole entry, looked up): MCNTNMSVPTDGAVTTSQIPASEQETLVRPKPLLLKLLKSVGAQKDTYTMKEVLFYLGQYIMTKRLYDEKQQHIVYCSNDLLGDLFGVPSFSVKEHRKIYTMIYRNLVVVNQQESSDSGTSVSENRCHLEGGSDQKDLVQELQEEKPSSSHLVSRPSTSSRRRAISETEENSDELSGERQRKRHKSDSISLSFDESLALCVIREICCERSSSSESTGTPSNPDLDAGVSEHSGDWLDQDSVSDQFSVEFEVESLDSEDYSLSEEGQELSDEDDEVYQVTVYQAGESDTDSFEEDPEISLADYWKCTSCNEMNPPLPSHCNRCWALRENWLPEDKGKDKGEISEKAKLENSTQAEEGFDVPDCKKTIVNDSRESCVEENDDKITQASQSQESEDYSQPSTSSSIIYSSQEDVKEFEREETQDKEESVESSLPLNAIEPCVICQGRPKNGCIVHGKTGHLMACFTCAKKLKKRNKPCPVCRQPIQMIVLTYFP
Mdm2-MdmX conf: confirmation of human Mdm2/MdmX interaction inhibitors | shares compounds with Mdm2 MdmX PPI | Mdm2-MdmX binding, luminescent assay | inhibition, % at 8 µM | actives 55% (n = 10,000) | AID 489028; in the data active means inhibition above about 40%
Full FLuc ctr: full-length luciferase inhibition in Mdm2/MdmX counter-screen; shares compounds with Mdm2 MdmX PPI; SaOS-2 full-length luciferase counterscreen, luminescence; inhibition, % at 8 µM; actives 77% (n = 6,200); AID 504607;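 active means mean inhibition at 8 µM reaching about 37%, which flags the compound as non-specific, limit read from the data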;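 further: p53-null SaOS-2 cells with luciferase driven by a doxycycline-inducible promoter; compound on cells about two nights before reading with doxycycline added after day one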
* = called active by the depositor; ? = inconclusive; . = no result shown.

SMILES	CSC inhib	GRIN3A LBD mod	MPTP inh	Beta apoptosis	Gli-Sufu block	Mdm2 MdmX PPI	Mdm2-MdmX conf	Full FLuc ctr
C=C(C)COc1ccc(-c2[nH]ncc2-c2ccc(Br)cc2)c(O)c1	67.7	29.5*	10.5	6.8	-4.1	59.7*	61.9*	44.4*
Cc1ccc(C23CC4CC(CC(CC(=O)N5CCOCC5)(C4)C2)C3)cc1	-10.0	-2.2	0.6	.	6.3	6.4	.	.
COc1cccc(Nc2c(Nc3cccc(OC)c3)c(=O)c2=O)c1	3.7	5.6	0.8	-8.1	-4.1	3.5	.	.
O=c1cc[nH]c2ccc(Cl)cc12	-9.8	-2.1	-0.9	1.7	0.0	6.6	.	.
CCOc1ncccc1C(=O)Nc1cc(S(=O)(=O)N2CCCCC2)ccc1C	.	-2.3	1.5	1.6	3.7	-6.6	.	.
Cc1ccc(N2C(=O)C3C4C=CC(CNC(=S)Nc5ccc(F)cc5)(O4)C3C2=O)cc1 (centres undefined)	.	-3.7	0.1	1.3	-3.6	5.6	.	.
O=C(NC1CC1)c1ccc(NS(=O)(=O)c2ccccc2)cc1	6.5	-0.7	-0.9	-4.5	-12.5	10.8	.	.
COc1ccc2c(c1)c(CC(=O)Nc1nnc(C3CC3)s1)c(C)n2C(=O)c1ccc(Cl)cc1	.	-4.2	2.7	15.0	0.3	82.8*	79.8*	64.8*
CCOC(=O)C1(C)CCCN1C(=O)c1ccc(OC)c(OC)c1 (centres undefined)	.	.	1.0	.	.	.	.	.
O=C(C1CC1)N1N=C(c2ccccc2)CC1(O)C(F)(F)C(F)(F)F (centres undefined)	-4.2	2.0	1.1	-3.8	2.9	-0.4	.	.
O=[N+]([O-])c1ccc(N2CCN(C(=S)Nc3ccc(F)cc3F)CC2)cc1	-7.0	-6.1	1.0	-3.2	33.9	12.7	.	.
C=C(C)CN1CCN(c2c(CCC#N)c(C)c(C#N)c3nc4ccccc4n23)CC1	6.1	-2.1	-0.8	1.0	0.4	74.2*	24.1	.
CCc1ccccc1NC(=O)C1CCCN1S(=O)(=O)c1ccc(-c2ccc(=O)[nH]n2)s1 (centres undefined)	10.9	-1.6	0.4	2.6	44.4	23.3	.	.
Cc1ccc(OCC(=O)NNC(=S)NC(=O)c2cccs2)c(C)c1	?	-2.1	3.2	6.1	-29.1	51.5*	9.1	.
COc1ccc(-n2c(SCC(=O)O)nc3sc4c(c3c2=O)CCCC4)cc1	-6.6	0.6	-0.3	-12.7	10.1	12.0	.	.
Cc1ccc(N2CN=c3s/c(=C\c4cccnc4)c(=O)n3C2)cc1	-9.3	2.9	-3.4	-7.9	-44.0	65.6*	23.8	.
COc1ccc(C(C)=NOC(=O)c2c(-c3ccccc3Cl)noc2C)cc1CN1CCOCC1	.	.	0.0	.	.	.	.	.
CC(C)(C)NC(=O)C1c2ccccc2OCC(=O)N1Cc1ccc2c(c1)OCO2 (centres undefined)	.	.	-2.0	.	.	.	.	.
CC(C)CC(=O)Nc1ccc(C(=O)COC(=O)Cc2n[nH]c(=O)c3ccccc23)cc1	-23.6	0.3	0.8	-0.4	1.9	8.0	.	.
CC[C@@]1(C(=O)OC)N[C@H](CN(C)C(=O)Nc2ccc(C(F)(F)F)cc2)[C@@H]2C(=O)N(Cc3ccccc3)C(=O)[C@@H]21	.	-9.9	0.6	-6.7	4.1	84.2*	81.4*	32.2
COCc1ccc(O)c2ncccc12	25.9	-1.7	-6.1	91.4*	2.3	59.8*	36.5	58.9*
COc1ccc(NS(=O)(=O)c2cccc(C(=O)N3CCCC(C)C3)c2)cc1 (centres undefined)	3.3	-0.6	0.5	7.0	3.7	12.1	.	.
COc1cccc(CC(=O)OCC(=O)NC(C)c2ccc(F)cc2)c1 (centres undefined)	-7.9	-2.2	-0.8	-2.4	-5.6	10.5	.	.
CCN1CCN(c2cc(C(C)(C)C)nc3c(-c4ccccc4)c(C)nn23)CC1	139.8*	0.7	4.9	64.2	9.2	53.9*	52.6*	66.6*
COc1cc2c(ccc3cc(OC)c(OC)c(O)c32)cc1O	-5.1	-2.4	6.6	10.2	7.8	73.6*	38.0	31.4
SMILES	CSC inhib	GRIN3A LBD mod	MPTP inh	Beta apoptosis	Gli-Sufu block	Mdm2 MdmX PPI	Mdm2-MdmX conf	Full FLuc ctr
O=c1c(-c2ccccc2)nc2ccccc2n1C(CCc1ccccc1)c1nc2ccccc2[nH]1 (centres undefined)	.	.	7.3	.	.	.	.	.
Cc1ccc(C)c(C(=O)CCC(=O)N2CCN(c3cccc(C(F)(F)F)c3)CC2)c1	34.8	4.4	1.8	4.5	-11.2	2.8	.	.
C/C(=N\NC(=O)c1ccc(N2CCCC2=O)cc1)c1ccncc1	0.3	-2.1	1.9	-2.5	-14.2	-19.4	.	.
CC(NC(=O)/C(C#N)=C/c1ccc([N+](=O)[O-])o1)c1ccccc1 (centres undefined)	.	-0.2	0.6	40.7	-0.6	100.3*	32.8	.
CCc1ccc(NC(=O)CSc2nc3n[nH]c(C)c3c(=N)n2-c2cccc(OC)c2)cc1	6.0	23.1*	-1.1	14.9	2.3	65.7*	55.8*	61.3*
O=C(N/N=C/c1ccc([N+](=O)[O-])s1)c1cccc(Br)c1	15.6	6.6	7.4	60.2	26.9	76.8*	68.1*	37.5*
CN1CCN(C(c2cccc(Cl)c2)c2ccccc2Cl)CC1 (centres undefined)	-2.4	-9.6	-1.6	-0.1	17.8	54.6*	44.4*	64.8*
CCc1ccc2c(F)cccc2n1	.	.	-0.5	.	.	.	.	.
OCCC#Cc1c(-c2ccsc2)sc2ccccc12	67.6	-22.0	-0.9	.	-5.8	3.9	.	.
CCN1CCCC1CNC(=O)C1CCN(Cc2nc(-c3cccc(Br)c3)oc2C)CC1 (centres undefined)	.	-4.1	-9.8	0.0	19.6	83.6*	99.9*	3.9
C/C(=N\NC(=O)c1ccccn1)c1ccc(Cl)cc1	-0.3	1.9	0.6	4.5	-91.3	-51.3	.	.
Nc1nc(=S)ss1	.	2.6	0.1	.	6.9	.	.	.
O=c1/c(=C\c2ccc(O)cc2)sc2n1C(c1ccccc1)C(c1ccccc1)=NN=2 (centres undefined)	-2.4	14.6*	-4.9	13.5	-11.0	79.0*	42.9*	50.7*
Cc1ccc(S(=O)(=O)N(C)c2ccc(OCC(=O)Nc3cc(C(=O)O)ccc3Cl)cc2)cc1	.	1.2	.	.	-1.9	.	.	.
CCC(C)c1ccc(C(CC)NC(=O)C2CCCO2)cc1 (centres undefined)	6.8	2.5	0.4	4.7	13.6	12.3	.	.
CSc1ncccc1C(=O)OCC(=O)c1ccc2c(c1)NC(=O)CO2	-2.4	0.1	1.8	-12.1	-5.3	67.9*	20.9	.
COc1cc(CCC(=O)Nc2c(C(=O)N3CCN(c4ccccc4)CC3)oc3ccccc23)on1	-4.8	-1.5	-1.1	1.8	-9.7	10.3	.	.
O=C(NCc1ccco1)c1cccc(-c2cncc3nccn23)c1	.	.	-1.2	.	.	.	.	.

Source: PubChem
